The structures appear in SMILES notation. “And” between values parts separate entries of the source, which are not always exact repeats. Identical values can stand only once. Inconclusive results are not listed. A number with no mark means an inactive call. The source made the active and inactive calls. The call rests on the fitted dose curve; in most records, active means well fitted cell-killing curve with a large enough effect in the repeat runs; inconclusive means weak or mixed curves; inactive means flat fitted curve, though single readings scatter.
On the % scale 0 is the no-effect control and ±100 the full control effect; potency means the concentration at half of the fitted maximal effect.

The experiment is described as follows: qHTS assay for small molecule agonists of the antioxidant response element (ARE) signaling pathway measured by Nrf2-dependant transcriptional activity - cell viability counter screen (AID 720653). The settings on record: ARE-bla HepG2 viability, CellTiter-Glo ATP luminescence, 16 h; max response: active compounds read low. An excerpt: National Center for Advancing Translational Sciences [NCATS] NIH Chemical Genomics Center [NCGC] U.S. Environmental Protection Agency [EPA] National Institutes of Environmental Health Sciences [NIEHS] National Toxicology Program [NTP] Assay Overview: Oxidative stress has been implicated in the pathogenesis of a variety of diseases ranging from cancer to neurodegeneration. The antioxidant response element (ARE) signaling pathway plays an important role in the amelioration of oxidative stress. The CellSensor ARE-bla HepG2 cell line (Invitrogen) can be used for analyzing the Nrf2/antioxidant response signaling pathway. Nrf2 (NF-E2-related factor 2) and Nrf1 are transcription factors that bind to AREs and activate these genes. The CellSensor ARE-bla HepG2 cell line contains a beta-lactamase reporter gene under control of the Antioxidant Response Element (ARE) stably integrated into HepG2 cells. The activation of the report gene under culture conditions can be detected by fluorescence intensity. The cytotoxicity of the compounds against the ARE-bla HepG2 cell line was quantified by measuring the intracellular ATP content.
Assay Protocol Summary: ARE-bla HepG2 cells were dispensed at 2,000 cells/5 ul/well in 1536-well black wall/clear bottom plates using a Multidrop Combi (ThermoFisher Scientific, Waltham, MA) dispenser. After the assay plates were incubated at 37C/5% CO2 for 5 hrs, 23 nL of compounds dissolved in DMSO, positive controls or DMSO only was transferred to the assay plate by a pintool work station (Kalypsys, San Diego, CA). The plates were incubated at 37C/5% CO2 for 16 hrs. After 1 uL of LiveBLAzer B/G FRET substrate was added using a Flying Reagent Dispenser (FRD) (Aurora Discovery, San Diego, CA), the assay plates were incubated at room temperature for 2 hrs. The fluorescence intensity was measured by an Envision (PerkinElmer, Shelton, CT) plate reader. Cell viability using CellTiter Glo viability assay (Promega, Madison, WI) was also measured by adding 4 ul/well of CellTiter-Glo reagent into the same assay plate using a FRD. After 30 min incubation at room temperature, the luminescence intensity in the plates was measured using a ViewLux (PerkinElmer) plate reader.
In the case of `CN=C(NC#N)NCCSCc1nc[nH]c1C`, the max response is 0.359%.
The same measure, in the same setting: for `CC(=O)Nc1nnc(S(N)(=O)=O)s1` the value was 1.81%; for `O=C(O)CCCCCCCC(=O)O`, -8.37%; for `CC(C)(Oc1ccc(CCNC(=O)c2ccc(Cl)cc2)cc1)C(=O)O`, -11.9%.
For `O=c1[nH]c(=O)n([C@H]2C[C@H](O)[C@@H](CO)O2)cc1Br`, the max response was -13.7%.
In the case of `CCCCOCCOCCOCc1cc2c(cc1CCC)OCO2`, the max response is -10.7% and -4.66%.
The same measure, in the same setting: for `CCCCNC(=O)NS(=O)(=O)c1ccc(C)cc1` the value was 6.42% and -5.96%; for `NC(=O)N1c2ccccc2C=Cc2ccccc21`, -1.67% and -8.32%.
For the compound `C[C@]12C=CC(=O)C=C1CC[C@H]1[C@@H]3C[C@@H](O)[C@](O)(C(=O)CO)[C@@]3(C)C[C@H](O)[C@@]12F`, the max response is -0.0511%.
With `C[C@]12CCC(=O)C=C1CC[C@@H]1[C@@H]2C(=O)C[C@@]2(C)[C@H]1CC[C@]2(O)C(=O)CO`, the max response is -5.48%.
Regarding `COc1cc(Cc2cnc(N)nc2N)cc(OC)c1OC`, the max response was 0.934%.
As to `Nc1nc(N)c2nc(-c3ccccc3)c(N)nc2n1`, the Potency is 25.1 µM (active).
On to `COc1ccc(CN(CCN(C)C)c2ccccn2)cc1`, for which the max response was -3.41%.
As to `COC(=O)[C@H]1[C@H]2C[C@@H]3c4[nH]c5cc(OC)ccc5c4CCN3C[C@H]2C[C@@H](OC(=O)c2cc(OC)c(OC)c(OC)c2)[C@@H]1OC`, the max response was -16.7% and -9.72%.
For the compound `Nc1ncn([C@@H]2O[C@H](CO)[C@@H](O)[C@H]2O)c(=O)n1`, the max response was -13.9% and 0.747%.
For `CC(=O)[C@@]1(O)CC[C@H]2[C@@H]3CCC4=CC(=O)CC[C@]4(C)[C@H]3CC[C@@]21C`, the max response was -7.45%.
As to `Cc1ccc(S(=O)(=O)NC(=O)NN2CCCCCC2)cc1`, the max response was 1.34%.

For the origin of these results see PubChem BioAssay (NCATS).
